The text below walks through data of PubChem BioAssay (EPA / NIEHS).

Several values for one entry are separate records, joined by “and”; a condition that tells them apart may be missing. Equal entries are not always repeated. Activity calls are given as the source filed them. How the source made its calls: active means hit-call score of the fitted dose curve at least 0.9, where 1 is the maximum; inactive means score below 0.9.

Read-out in this assay: Decorin, DCN (gene 1634)
The assay can be described thus: BSK_MyoF_Decorin: BioMAP Diversity Plus: MyoF Assay for Decorin Biomarker Activity (AID 2284265). Conditions: primary human lung fibroblasts. As for the experimental part:
BSK_MyoF is a cell-based, multiplexed-readout assay that uses lung fibroblasts, […], with measurements taken at 24 hours after chemical dosing in a microplate: 96-well plate.BSK_MyoF_Decorin is an assay component measured in the BSK_MyoF assay. It measures Decorin antibody related to regulation of gene expression using ELISA technology.Data from the assay component BSK_MyoF_Decorin was analyzed at the endpoint, BSK_MyoF_Decorin, in the positive analysis fitting direction relative to DMSO as the negative control and baseline of activity. Using a type of binding reporter, gain or loss-of-signal activity can be used to understand protein changes. To generalize the intended target to other relatable targets, this assay endpoint is annotated to the 'cell adhesion molecules' intended target family, where the subfamily is 'decorin'.
The levels of cell surface (or secreted, indicated by the prefix "s") biomarker endpoints were measured by ELISA. Overt cytotoxicity to cells in confluent adherent cultures (all systems other than the BT system) was assessed by measuring total protein levels using sulforhodamine B (SRB) staining in parallel cultures at the time of biomarker measurements, indicated as SRB endpoints. For proliferation assays for adherent cell types, individual cell types are cultured at sub-confluence and relative cell numbers quantified by SRB staining at time points optimized for each system (48 h: 3C and CASM3C systems; 72 h: BT and HDF3CGF systems; 96 h: SAg system). SRB was performed by staining cells with 0.1% SRB after fixation with 10% TCA and reading wells at 560 nm.Viability and proliferation of PBMC (T cells) was quantified by Alamar Blue reduction for the SAg and BT systems. For PBMC viability (referred to as PBMC Cytotoxicity within the assay endpoint names), cells were plated (75,000/well in a 96-well plate) and then chemical samples added for 1 h before addition of activators, SEB and TSST-1 (20 ng/mL final concentration each). Cells were incubated for 90 h. Then, Alamar Blue (20 uL/well) (Invitrogen, Cat DAL1100) was added for 6 h, and the plates were read with a fluorescence microplate reader at 546/580 nm (excitation/emission). For PBMC proliferation, cells were plated and activated as above but incubated for only 16 h prior to addition of Alamar Blue. Plates were read after 6 h.
For `CCCCCCC(O)CCCCCCCCCCC(=O)OC` (stereo not given), the outcome was inactive.

`CC(C)CC(=O)CC(C)CC(C)C` (stereo not given): the result was inactive. As for `O=C(C(=O)c1ccccc1)c1ccccc1`, the outcome was inactive. Turning to `CCCCCCCCCCC1CO1` (stereo not given), the AC50 was 24.7 µM (active).

Consider `Oc1cccc2ccccc12`, for which the result was inactive.

Regarding `Sc1nc2ccccc2s1`, the outcome was inactive. Still for that read-out and setting: the result for `CC[N+](CC)(CC(=O)Nc1c(C)cccc1C)Cc1ccccc1` reads “inactive”; that for `COC(=O)/C=C\C(=O)OC`, “inactive”. For `OC(C(F)(F)F)(C(F)(F)F)C(O)(C(F)(F)F)C(F)(F)F`, the AC50 is 30 µM (active) and 46.7 µM (active).

As to `CN(C)CCC(c1ccc(Cl)cc1)c1ccccn1` (stereo not given), the result was inactive. With `CN(C)c1ccc(C(c2ccccc2)c2ccc(N(C)C)cc2)cc1`, the result was inactive. The same measure, in the same setting: the result for `CCCCCCCCCCCCCCCCCC[N+](C)(C)C` reads “inactive”; that for `Cc1cc(-n2nc3ccc(Cl)cc3n2)c(O)c(C(C)(C)C)c1`, “inactive”. Same read-out and setting: for `Cc1cccnc1` the value was “inactive”; for `CCCCCCCCCC/C=C/C1CC(=O)OC1=O` (stereo not given), “inactive”.
